# A number with no mark means an inactive call. Records with an inconclusive call do not appear. Active and inactive are the calls of the source. Calls follow the shape of the dose curve; as a rule, active = well fitted curve in the direction sought with a large enough effect; inconclusive = small, poorly fitted or top-dose-only effect, or another doubt; inactive = no such curve, though single readings can be large; an effect the other way counts as inactive or inconclusive.
# Key:
# [1] = tested on: Nanoluciferase (engineered Oplophorus gracilirostris luciferase); assay: Primary Nanoluciferase (NLuc) qHTS assay for identification of artifact compounds. (AID 1845222);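 also: 0% = DMSO and -100% = no enzyme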
# Outline: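 Luminescence read-out of secreted NLuc in S16 cell conditioned medium (1:55); compounds tested with 15 min RT preincubation, then Nano-Glo substrate 1:100, 5 min. % inhibition vs no-enzyme and DMSO controls, 4-parameter Hill fit.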
# [2] = Primary redox qHTS assay for identification of artifact compounds. (AID 1845223)
# Outline: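 Amplex Red (25 uM) and HRP (250 mU/mL) in HBSS, with compounds for 15 min, then 250 uM DTT for 30 min, room temperature, dark. Fluorescence 525/598 nm read; normalized to DMSO and 10 uM DA3003; Hill fit.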
# [3] = Quantitative High-Throughput drug screen in 47 multiple myeloma cell lines against the NCATS MIPE library collection: ARD_JJKsccE7 cell viability assay (AID 1918929; also: potency is read from the fitted curve at half-maximal effect)
# Outline: (§1)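 Viability readout: CellTiter-Glo luminescence following 5 min room-temperature incubation with reagent. Prior exposure: 48 h, 37C, humidified 5% CO2, 500 cells per well.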
# [4] = Quantitative High-Throughput drug screen in 47 multiple myeloma cell lines against the NCATS MIPE library collection: INA6_PLB cell viability assay (AID 1918965; also: nearly all actives have a fitted effect of over 55% in size; also: potency is read from the fitted curve at half-maximal effect)
# Outline: (§2)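 Approved and investigational drugs from MIPE 4.0 were added by pin tool to 500 cells per well. After 48 hours at 37C, ATP-based CellTiter-Glo luminescence indicated remaining viability.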
# [5] = Quantitative High-Throughput drug screen in 47 multiple myeloma cell lines against the NCATS MIPE library collection: JJN3_DSMZ cell viability assay (AID 1918966; also: potency is read from the fitted curve at half-maximal effect; nearly all actives have a fitted effect of over 50% in size)
# Outline: as §1
# [6] = Quantitative High-Throughput drug screen in 47 multiple myeloma cell lines against the NCATS MIPE library collection: KMS27_JCRB cell viability assay (AID 1918970); conditions: KMS27 myeloma cells, CellTiter-Glo ATP viability, 48 h; viability (% of DMSO): at 45.8 µM (top of the series); also: nearly all actives have a fitted effect of over 30% in size; also: potency is read from the fitted curve at half-maximal effect
# Outline: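 KMS27_JCRB myeloma cells, 500 per well, exposed 48 h at 37 C, 5% CO2 to MIPE 4.0 compounds. Viability from ATP by CellTiter-Glo luminescence, normalized to DMSO (100%) and medium-only (0%) wells.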
# [7] = Quantitative High-Throughput drug screen in 47 multiple myeloma cell lines against the NCATS MIPE library collection: FR4_PLB cell viability assay (AID 1918924; also: nearly all actives have a fitted effect of over 35% in size; also: potency is read from the fitted curve at half-maximal effect)
# Outline: as §1
# [8] = Quantitative High-Throughput drug screen in 47 multiple myeloma cell lines against the NCATS MIPE library collection: EJM_DSMZ cell viability assay (AID 1918926; also: nearly all actives have a fitted effect of over 30% in size; also: potency is read from the fitted curve at half-maximal effect)
# Outline: as §1
# [9] = Quantitative High-Throughput drug screen in 47 multiple myeloma cell lines against the NCATS MIPE library collection: AMO1_DSMZ cell viability assay (AID 1918927; also: nearly all actives have a fitted effect of over 30% in size; also: potency is read from the fitted curve at half-maximal effect)
# Outline: as §1
# [10] = Quantitative High-Throughput drug screen in 47 multiple myeloma cell lines against the NCATS MIPE library collection: ARP1_JJKsccF8 cell viability assay (AID 1918928; also: nearly all actives have a fitted effect of over 40% in size; also: potency is read from the fitted curve at half-maximal effect)
# Outline: (§3)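 Luminescence from CellTiter-Glo, taken after 5 min at room temperature, reports cellular ATP as viability. Cells (500 per well) had been treated 48 h at 37 °C with MIPE 4.0 compounds, scaled between DMSO and medium-only controls.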
# [11] = Quantitative High-Throughput drug screen in 47 multiple myeloma cell lines against the NCATS MIPE library collection: Karpas620_DSMZ cell viability assay (AID 1918959); also: nearly all actives have a fitted effect of over 30% in size; also: potency is read from the fitted curve at half-maximal effect
# Outline: as §1
# [12] = Quantitative High-Throughput drug screen in 47 multiple myeloma cell lines against the NCATS MIPE library collection: KMM1_JCRB cell viability assay (AID 1918960); also: nearly all actives have a fitted effect of over 30% in size; also: potency is read from the fitted curve at half-maximal effect
# Outline: as §3
# [13] = Quantitative High-Throughput drug screen in 47 multiple myeloma cell lines against the NCATS MIPE library collection: Karpas417_ECACC cell viability assay (AID 1918961); conditions: Karpas417 myeloma viability, CellTiter-Glo ATP luminescence, 48 h; viability (% of DMSO): at 45.8 µM (top of the series); also: potency is read from the fitted curve at half-maximal effect
# Outline: as §2
# [14] = Quantitative High-Throughput drug screen in 47 multiple myeloma cell lines against the NCATS MIPE library collection: JIM3_ECACC cell viability assay (AID 1918963; also: nearly all actives have a fitted effect of over 35% in size; also: potency is read from the fitted curve at half-maximal effect)
# Outline: as §1
# [15] = Quantitative High-Throughput drug screen in 47 multiple myeloma cell lines against the NCATS MIPE library collection: Karpas25_ECACC cell viability assay (AID 1918968; also: nearly all actives have a fitted effect of over 35% in size; also: potency is read from the fitted curve at half-maximal effect)
# Outline: as §1
# [16] = Quantitative High-Throughput drug screen in 47 multiple myeloma cell lines against the NCATS MIPE library collection: KMS12BM_JCRB cell viability assay (AID 1918971); also: nearly all actives have a fitted effect of over 35% in size; also: potency is read from the fitted curve at half-maximal effect
# Outline: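 Myeloma cells (500 per well) were exposed to MIPE 4.0 compounds by pin transfer and incubated 48 hours at 37C, 5% CO2. Viability was read as ATP by CellTiter-Glo luminescence, normalised to DMSO (100%) and media-only (0%) wells.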
# [17] = Quantitative High-Throughput drug screen in 47 multiple myeloma cell lines against the NCATS MIPE library collection: Delta47_JCRB cell viability assay (AID 1918925; also: nearly all actives have a fitted effect of over 45% in size; also: potency is read from the fitted curve at half-maximal effect)
# Outline: as §1
# [18] = Quantitative High-Throughput drug screen in 47 multiple myeloma cell lines against the NCATS MIPE library collection: KHM11_PLB cell viability assay (AID 1918962); also: nearly all actives have a fitted effect of over 35% in size; also: potency is read from the fitted curve at half-maximal effect
# Outline: as §1
# [19] = Quantitative High-Throughput drug screen in 47 multiple myeloma cell lines against the NCATS MIPE library collection: H1112_PLB cell viability assay (AID 1918967; also: nearly all actives have a fitted effect of over 30% in size; also: potency is read from the fitted curve at half-maximal effect)
# Outline: as §1
# [20] = Quantitative High-Throughput drug screen in 47 multiple myeloma cell lines against the NCATS MIPE library collection: JIM1_ECACC cell viability assay (AID 1918964; also: potency is read from the fitted curve at half-maximal effect)
# Outline: as §1
smiles,measurement,setting,value
Cn1cnc(-c2cc3nccc(Oc4ccc(NC(=S)NC(=O)Cc5ccccc5)cc4F)c3s2)c1,Potency,[1],inactive
same,outcome,[2],inactive
same,Potency,[3],18.7 µM (active)
same,Potency,[4],6.62 µM (active)
same,Potency,[5],16.6 µM (active)
same,Potency,[6],23.5 µM (active)
CS(=O)(=O)c1ccc(C2=C(c3ccccc3)C(=O)OC2)cc1,outcome,[2],inactive
same,Potency,[7],inactive
same,Potency,[8],inactive
same,Potency,[9],inactive
same,Potency,[10],inactive
same,Potency,[11],inactive
same,Potency,[12],inactive
same,Potency,[13],inactive
same,Potency,[14],inactive
same,Potency,[4],inactive
same,Potency,[15],inactive
same,Potency,[6],inactive
same,Potency,[16],inactive
CN(C)CCCNC(=O)c1ccc(-c2cc(O)c3ncccc3c2)cc1,Potency,[1],inactive
same,Potency,[7],20.9 µM (active)
same,Potency,[11],20.9 µM (active)
same,Potency,[12],20.9 µM (active)
same,Potency,[14],23.5 µM (active)
same,Potency,[4],20.9 µM (active)
same,Potency,[5],20.9 µM (active)
same,Potency,[15],18.7 µM (active)
same,Potency,[16],9.35 µM (active)
CC1=C(C(=O)Nc2cc3cn[nH]c3cc2F)C(c2ccc(C(F)(F)F)cc2)CC(=O)N1 (stereo not drawn),Potency,[1],inactive
same,outcome,[2],inactive
same,Potency,[17],inactive
same,Potency,[10],inactive
same,Potency,[12],inactive
same,Potency,[18],inactive
same,Potency,[14],inactive
same,Potency,[4],18.7 µM (active)
same,Potency,[19],inactive
Cc1cnc(Nc2cccc(CN3CCOCC3)c2)nc1Nc1cccc(S(=O)(=O)NC(C)(C)C)c1,outcome,[2],inactive
same,Potency,[7],14.8 µM (active)
same,Potency,[17],4.18 µM (active)
same,Potency,[8],10.5 µM (active)
same,Potency,[10],5.26 µM (active)
same,Potency,[13],0.662 µM (active)
same,Potency,[18],13.2 µM (active)
same,Potency,[14],2.96 µM (active)
same,Potency,[4],0.469 µM (active)
same,Potency,[5],5.9 µM (active)
same,Potency,[15],3.72 µM (active)
same,Potency,[16],5.26 µM (active)
CCN1CCC(n2cc(CNc3cc(Cl)c4ncc(C#N)c(Nc5ccc(F)c(Cl)c5)c4c3)nn2)CC1,Potency,[1],inactive
same,Potency,[17],14.8 µM (active)
same,Potency,[8],10.5 µM (active)
same,Potency,[9],6.62 µM (active)
same,Potency,[3],5.9 µM (active)
same,Potency,[12],inactive
same,Potency,[18],16.6 µM (active)
same,Potency,[14],14.8 µM (active)
same,Potency,[4],20.9 µM (active)
same,Potency,[5],20.9 µM (active)
same,Potency,[15],18.7 µM (active)
same,Potency,[16],9.35 µM (active)
COc1ccc(-c2cc3nccn3c(Nc3ncccc3C(N)=O)n2)cc1OC,outcome,[2],inactive
same,Potency,[7],3.32 µM (active)
same,Potency,[17],0.833 µM (active)
same,Potency,[8],4.69 µM (active)
same,Potency,[9],0.469 µM (active)
same,Potency,[10],4.69 µM (active)
same,Potency,[11],inactive
same,Potency,[13],0.166 µM (active)
same,Potency,[18],0.833 µM (active)
same,Potency,[14],1.05 µM (active)
same,Potency,[20],0.372 µM (active)
same,Potency,[4],0.187 µM (active)
same,Potency,[19],5.9 µM (active)
same,Potency,[15],1.48 µM (active)
Cc1cc(-c2ncc(CC(=O)Nc3ccc(-c4cnccn4)cn3)cc2C)ccn1,Potency,[1],inactive
same,outcome,[2],inactive
same,Potency,[17],14.8 µM (active)
same,Potency,[9],11.8 µM (active)
same,Potency,[18],14.8 µM (active)
same,Potency,[4],10.5 µM (active)
same,Potency,[5],6.62 µM (active)
same,Potency,[15],10.5 µM (active)
same,Potency,[16],6.62 µM (active)
CN1CCN(c2cccc(Nc3nc4c(-c5ccc(S(C)(=O)=O)cc5)cccn4n3)c2)CC1,Potency,[1],inactive
same,Potency,[8],4.18 µM (active)
same,Potency,[9],4.18 µM (active)
same,Potency,[3],1.32 µM (active)
same,Potency,[11],0.833 µM (active)
same,Potency,[12],1.66 µM (active)
same,Potency,[18],2.35 µM (active)
same,Potency,[14],2.96 µM (active)
same,Potency,[20],0.662 µM (active)
same,Potency,[4],0.59 µM (active)
same,Potency,[19],2.35 µM (active)
same,Potency,[15],inactive
same,Potency,[6],1.32 µM (active)
same,Potency,[16],9.35 µM (active)
Nc1ccc(-c2ccc3ncc4ccc(=O)n(-c5cccc(C(F)(F)F)c5)c4c3c2)cn1,Potency,[1],inactive
same,outcome,[2],inactive
same,Potency,[5],0.0235 µM (active)
same,Potency,[16],0.0105 µM (active)
CC1=C[C@@H]2[C@@H]([C@@H](O)C[C@@]3(C)[C@H]2C[C@@H](C)[C@]3(O)C(=O)CO)[C@@]2(C)Cc3cnn(-c4ccccc4)c3C=C12,Potency,[1],inactive
same,Potency,[9],5.26 µM (active)
same,Potency,[3],0.0059 µM (active)
same,Potency,[12],0.0105 µM (active)
same,Potency,[14],26.4 µM (active)
same,Potency,[5],23.5 µM (active)
same,Potency,[15],0.0083 µM (active)
same,Potency,[6],inactive
same,Potency,[16],18.7 µM (active)
O=C(CO)N1CCC(c2[nH]nc(-c3ccc(Cl)cc3)c2-c2ccncn2)CC1,outcome,[2],inactive
same,Potency,[7],inactive
same,Potency,[17],inactive
same,Potency,[8],inactive
same,Potency,[9],inactive
same,Potency,[10],inactive
same,Potency,[11],inactive
same,Potency,[12],inactive
same,Potency,[14],inactive
same,Potency,[20],inactive
same,Potency,[4],11.8 µM (active)
same,Potency,[19],inactive
same,Potency,[15],inactive
same,Potency,[6],inactive
same,Potency,[16],0.935 µM (active)
Cc1cnc(CNC(=O)c2c(=O)c3ccc(N4CCCN(C)CC4)nc3n3c2sc2ccccc23)cn1,redox activity (% of DA3003),[2],-5.5% [at 11.5 µM]
same,Potency,[7],12.9 µM (active)
same,Potency,[17],0.457 µM (active)
same,Potency,[9],0.512 µM (active)
same,Potency,[10],9.11 µM (active)
same,Potency,[18],inactive
same,Potency,[4],2.57 µM (active)
same,Potency,[15],inactive
same,Potency,[6],inactive
same,Potency,[16],0.323 µM (active)
Clc1ccc(C2(c3ccc(-c4cn[nH]c4)cc3)CCNCC2)cc1,outcome,[2],inactive
same,Potency,[7],20.9 µM (active)
same,Potency,[17],1.32 µM (active)
same,Potency,[10],23.5 µM (active)
same,Potency,[13],6.62 µM (active)
same,Potency,[18],11.8 µM (active)
same,Potency,[14],26.4 µM (active)
same,Potency,[4],5.9 µM (active)
same,Potency,[5],20.9 µM (active)
same,Potency,[19],16.6 µM (active)
same,Potency,[15],3.72 µM (active)
same,Potency,[16],23.5 µM (active)

# — PubChem BioAssay (NCATS)
